This is part of a sample that, as a whole, favours compounds with a hit. Of some 83,000 tested, about 20% had one in any assay.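 Assay: single dose, 48 h. Readout: percent growth (0 = no net growth; negative = cell death). Active: <10.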 A number with no mark means an inactive call. Active and inactive are the calls of the source.

Some test systems named below: DU-145 prostate; K-562 leukemia; MALME-3M melanoma; MDA-MB-231 breast; RXF 393 renal; SF-268 CNS; SF-295 CNS; SF-539 CNS; UACC-257 melanoma; M14 melanoma; HCT-15 colon; HT29 colon; SNB-75 CNS; SNB-19 CNS; U251 CNS; PC-3 prostate; UACC-62 melanoma; LOX IMVI melanoma; SK-MEL-28 melanoma; SK-MEL-5 melanoma.
Assay in all cases: NCI-60 one-dose screen, 48 h (100 = growth as untreated, 0 = no growth, -100 = all killed)
Holding throughout (conditions): 10 µM unless noted

In the case of `COc1cc(C(=O)c2cnc(-c3c[nH]c4cccc(C)c34)[nH]2)cc(OC)c1OC`, the growth in the experiment with DU-145 prostate is -6.2% (active); with K-562 leukemia, 8.72% (active); with MALME-3M melanoma, 53.8%; in the experiment with MDA-MB-231 breast, -3.1% (active); in the experiment on RXF 393 renal, 75.2%; in the experiment with SF-268 CNS it was 18.9%. The growth is 7.59% (active) in the experiment with SF-295 CNS; 0.434% (active) in the experiment with SF-539 CNS; 83.9% in the experiment on UACC-257 melanoma; -2.55% (active) with M14 melanoma; 12% with HCT-15 colon; 6.72% (active) with HT29 colon. The growth in the experiment with SNB-75 CNS is 20.3%; in the experiment on SNB-19 CNS, 37.9%; with U251 CNS, 17.7%; in the experiment with PC-3 prostate, 19.4%; in the experiment with UACC-62 melanoma, 32.6%; in the experiment on LOX IMVI melanoma, 24.9%. Also, the growth with SK-MEL-28 melanoma is 59.3%.

Turning to `c1ccc2cc(C[n+]3ccn(CCCCCCCCCCCCn4cc[n+](Cc5ccc6ccccc6c5)c4)c3)ccc2c1`, the growth is -46.5% (active) in the experiment on DU-145 prostate; -59% (active) with K-562 leukemia; -76.7% (active) in the experiment on MALME-3M melanoma; -74% (active) in the experiment with MDA-MB-231 breast; -52.2% (active) with RXF 393 renal; -79.5% (active) in the experiment on SF-268 CNS. In addition, the growth in the experiment on SF-295 CNS is -40.3% (active); in the experiment on SF-539 CNS, -78.6% (active); with UACC-257 melanoma, -67.5% (active); with M14 melanoma it was -44.9% (active); in the experiment with HCT-15 colon, 17.4%; with HT29 colon, -82.7% (active). Besides, the growth is -96.2% (active) with SNB-75 CNS; -80.5% (active) in the experiment with SNB-19 CNS; -84.6% (active) in the experiment with U251 CNS; -37.6% (active) in the experiment on PC-3 prostate; -93.5% (active) in the experiment on SK-MEL-5 melanoma; -81.7% (active) in the experiment with UACC-62 melanoma. Further, in the experiment on SK-MEL-28 melanoma, the growth was -72.3% (active).

`Cc1cccc(NCc2cn(-c3ccc(C(=O)O)cc3)nc2-c2ccc(C(=O)O)cc2)n1`: the growth in the experiment with DU-145 prostate was 103%; with K-562 leukemia, 96.8%; in the experiment on MALME-3M melanoma it was 96.5%; with MDA-MB-231 breast, 95.2%; with RXF 393 renal, 115%; in the experiment with SF-268 CNS, 96.2%. The growth in the experiment with SF-295 CNS is 102%; in the experiment on SF-539 CNS, 98.5%; with UACC-257 melanoma, 109%; in the experiment on M14 melanoma, 110%; with HCT-15 colon it was 107%; in the experiment on HT29 colon it was 107%. In addition, the growth with SNB-75 CNS was 87.4%; with SNB-19 CNS, 104%; with U251 CNS it was 108%; in the experiment with PC-3 prostate it was 103%; in the experiment with UACC-62 melanoma, 101%; in the experiment on LOX IMVI melanoma, 100%.

As for `Cc1cc2nc3cc(C)c(N)cc3[n+](-c3ccccc3)c2cc1N`, the growth was 72.9% in the experiment with DU-145 prostate; 32.4% in the experiment on K-562 leukemia; 48.7% with MALME-3M melanoma; 90.3% in the experiment with MDA-MB-231 breast; 91.7% with RXF 393 renal; 24% in the experiment with SF-268 CNS. The growth is 34.5% in the experiment on SF-295 CNS; 50.5% with SF-539 CNS; 32.6% in the experiment with UACC-257 melanoma; 89.5% in the experiment on M14 melanoma; 111% in the experiment with HCT-15 colon; 85.3% with HT29 colon. The growth in the experiment on SNB-75 CNS was 52.1%; with SNB-19 CNS, 23.3%; in the experiment on U251 CNS, 19.4%; with PC-3 prostate it was 42.5%; with UACC-62 melanoma, 53.1%; in the experiment on LOX IMVI melanoma it was 67%. In addition, in the experiment on SK-MEL-28 melanoma, the growth is 80.7%.

As for `O=C1c2ccccc2NC(n2sc3ccccc3c2=O)N1c1ccccc1` (stereo unspecified), the growth in the experiment on DU-145 prostate was 107%; in the experiment on K-562 leukemia it was 95.5%; in the experiment with MALME-3M melanoma, 106%; in the experiment on MDA-MB-231 breast it was 90.6%; with RXF 393 renal it was 110%; in the experiment on SF-268 CNS, 91.7%. The growth was 99.6% with SF-295 CNS; 94.7% in the experiment on SF-539 CNS; 120% in the experiment on UACC-257 melanoma; 102% in the experiment on M14 melanoma; 91.5% in the experiment on HCT-15 colon; 90.6% in the experiment with HT29 colon. Further, the growth in the experiment on SNB-75 CNS is 94%; in the experiment with SNB-19 CNS, 101%; in the experiment with U251 CNS, 104%; in the experiment on PC-3 prostate, 92.9%; in the experiment on UACC-62 melanoma, 93.3%; with LOX IMVI melanoma it was 87.9%. For the same compound, the growth in the experiment with SK-MEL-28 melanoma is 116%.

Take `O=C(S)CNC(=O)c1ccccc1`: the growth was 98.8% in the experiment on DU-145 prostate; 95.1% with K-562 leukemia; 84.2% with MALME-3M melanoma; 97.6% in the experiment with MDA-MB-231 breast; 92.7% with RXF 393 renal; 86.5% in the experiment with SF-268 CNS. Moreover, the growth in the experiment on SF-295 CNS is 111%; in the experiment on SF-539 CNS it was 93.4%; in the experiment on UACC-257 melanoma, 98%; in the experiment on M14 melanoma, 95.9%; in the experiment with HCT-15 colon it was 112%; in the experiment on HT29 colon, 99.5%. Further, the growth in the experiment on SNB-75 CNS is 96.3%; in the experiment with SNB-19 CNS it was 94.9%; with U251 CNS it was 95.3%; in the experiment with PC-3 prostate it was 91.2%; with SK-MEL-5 melanoma, 99.7%; in the experiment with UACC-62 melanoma, 106%. Further, in the experiment on SK-MEL-28 melanoma, the growth is 104%.

Consider `Fc1cc(-c2nnc3n2NC(=Nc2ccc(Cl)cc2)CS3)c(Cl)cc1Cl`, for which the growth in the experiment on DU-145 prostate is 97.8%; in the experiment on K-562 leukemia, 51.5%; with MALME-3M melanoma it was 105%; in the experiment with MDA-MB-231 breast, 104%; in the experiment with RXF 393 renal, 89.8%; with SF-268 CNS, 91.7%. Moreover, the growth was 81.5% with SF-295 CNS; 98.6% in the experiment with SF-539 CNS; 92.5% with UACC-257 melanoma; 92.4% with M14 melanoma; 97.3% in the experiment with HCT-15 colon; 93.8% in the experiment with HT29 colon. Besides, the growth with SNB-75 CNS was 71.7%; in the experiment with SNB-19 CNS, 93.6%; in the experiment with U251 CNS, 94.9%; in the experiment on PC-3 prostate, 111%; in the experiment with SK-MEL-5 melanoma, 88.9%; in the experiment with UACC-62 melanoma, 81.4%. Besides, in the experiment on SK-MEL-28 melanoma, the growth was 99%.

Consider `COC(=O)c1ccc2[nH]c(O)c(C(=Nc3ccc(N(C)C(=O)CN4CCN(C)CC4)cc3)c3ccccc3)c2c1`, for which the growth was 21.5% in the experiment on DU-145 prostate; 9.67% (active) in the experiment on K-562 leukemia; -6.01% (active) with MALME-3M melanoma; 22.6% in the experiment with MDA-MB-231 breast; -39.3% (active) in the experiment with RXF 393 renal; 27.7% with SF-268 CNS. Moreover, the growth in the experiment on SF-295 CNS was 27.3%; in the experiment with SF-539 CNS, -25.5% (active); with UACC-257 melanoma, 35.4%; in the experiment with M14 melanoma it was 11.2%; in the experiment with HCT-15 colon, 12.3%; with HT29 colon it was 21.3%. In addition, the growth is -4.83% (active) in the experiment on SNB-75 CNS; 42.6% in the experiment with SNB-19 CNS; 31.4% with U251 CNS; 36.3% in the experiment with PC-3 prostate; 74.6% in the experiment on UACC-62 melanoma; 16.3% in the experiment on LOX IMVI melanoma. Besides, the growth in the experiment on SK-MEL-28 melanoma was 29.3%.

Values taken from PubChem BioAssay (NCI).
